The campaign covered roughly 5,500 compounds. About 2,000 (36%) were called active. Another 18% or so got no clear call; they are omitted. Rule as the data show it: active = normalized growth mostly below about 0.91 (no sharp cut-off); inconclusive = no clear call, values can overlap the other calls; inactive = mostly above about 0.92. The list shows a part of the results.
Test: chemical genetic growth profiling, strain panel (AID 1159580);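 also: tested at 20 µM; growth read once vehicle control cultures reached saturation at 30 °C; 1 = growth at the plate median or of vehicle wells; lower values mean less growth of the strain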
Conditions: growth OD

Measured: normalized growth

C=C1c2cccc(O)c2C(O)=C2C(=O)[C@]3(O)C(O)=C(C(N)=O)C(=O)[C@@H](N(C)C)[C@@H]3[C@@H](O)[C@H]12
inactive: S. cerevisiae deletion strains, locus YJR075W, strain HOC1, stronger effect = lower value 0.992 | S. cerevisiae deletion strains, locus YKL009W, strain mrt4, stronger effect = lower value 1.03 | S. cerevisiae deletion strains, locus YKL068W, stronger effect = lower value 0.989 | S. cerevisiae deletion strains, locus YKL085W, strain MDH1 (second series), stronger effect = lower value 0.978 | S. cerevisiae deletion strains, locus YKL085W, strain MDH1, stronger effect = lower value 0.978 | S. cerevisiae deletion strains, locus YKL160W, strain elf1, stronger effect = lower value 1.02 | S. cerevisiae deletion strains, locus YKL190W, strain CNB1, stronger effect = lower value 0.992 | S. cerevisiae deletion strains, locus YKR001C, strain vps1, stronger effect = lower value 0.961 | S. cerevisiae deletion strains, locus YKR026C, strain gcn3, stronger effect = lower value 0.994 | S. cerevisiae deletion strains, locus YLL001W, strain dnm1, stronger effect = lower value 1.01 | S. cerevisiae deletion strains, locus YLL026W, stronger effect = lower value 1.02 | S. cerevisiae deletion strains, locus YLL041C, strain sdh2, stronger effect = lower value 1.02 | S. cerevisiae deletion strains, locus YLR027C, strain aat2, stronger effect = lower value 1.01 | S. cerevisiae deletion strains, locus YLR039C, strain RIC1, stronger effect = lower value 0.94 | S. cerevisiae deletion strains, locus YLR058C, strain SHM2, stronger effect = lower value 0.975 | S. cerevisiae deletion strains, locus YLR102C, strain apc9, stronger effect = lower value 1 | S. cerevisiae deletion strains, locus YLR113W, strain HOG1, stronger effect = lower value 0.986 | S. cerevisiae deletion strains, locus YLR221C, strain rsa3, stronger effect = lower value 0.996 | S. cerevisiae deletion strains, locus YLR258W, strain gsy2, stronger effect = lower value 1 | S. cerevisiae deletion strains, locus YLR262C, strain YPT6 (second series), stronger effect = lower value 1.01 | S. cerevisiae deletion strains, locus YLR262C, strain YPT6, stronger effect = lower value 0.967 | S. cerevisiae deletion strains, locus YLR268W, strain sec22, stronger effect = lower value 0.905 | S. cerevisiae deletion strains, locus YLR320W, strain mms22, stronger effect = lower value 1.01 | S. cerevisiae deletion strains, locus YLR330W, strain CHS5, stronger effect = lower value 0.969 | S. cerevisiae deletion strains, locus YLR342W, strain FKS1 (second series), stronger effect = lower value 0.979 | S. cerevisiae deletion strains, locus YLR342W, strain FKS1, stronger effect = lower value 1.01 | S. cerevisiae deletion strains, locus YLR357W, strain rsc2, stronger effect = lower value 1.01 | S. cerevisiae deletion strains, locus YLR370C, strain arc18, stronger effect = lower value 1.02 | S. cerevisiae deletion strains, locus YLR371W, strain rom2, stronger effect = lower value 0.991 | S. cerevisiae deletion strains, locus YLR384C, strain iki3, stronger effect = lower value 1.03 | S. cerevisiae deletion strains, locus YLR418C, strain cdc73, stronger effect = lower value 0.972 | S. cerevisiae deletion strains, locus YML016C, strain PPZ1, stronger effect = lower value 0.979 | S. cerevisiae deletion strains, locus YML032C, strain rad52, stronger effect = lower value 0.959 | S. cerevisiae deletion strains, locus YML120C, strain ndi1, stronger effect = lower value 1.01 | S. cerevisiae deletion strains, locus YML124C, strain tub3, stronger effect = lower value 0.991 | S. cerevisiae deletion strains, locus YMR058W, strain fet3, stronger effect = lower value 0.986 | S. cerevisiae deletion strains, locus YMR078C, strain ctf18, stronger effect = lower value 1 | S. cerevisiae deletion strains, locus YMR125W, strain sto1, stronger effect = lower value 0.998 | S. cerevisiae deletion strains, locus YMR129W, stronger effect = lower value 0.998 | S. cerevisiae deletion strains, locus YMR205C, strain PFK2, stronger effect = lower value 1.02 | S. cerevisiae deletion strains, locus YMR223W, strain ubp8, stronger effect = lower value 0.992 | S. cerevisiae deletion strains, locus YMR231W, strain pep5, stronger effect = lower value 1.01 | S. cerevisiae deletion strains, locus YMR263W, strain SAP30, stronger effect = lower value 0.976 | S. cerevisiae deletion strains, locus YMR307W, strain GAS1, stronger effect = lower value 1.02 | S. cerevisiae deletion strains, locus YNL067W, strain RPL9B, stronger effect = lower value 0.95 | S. cerevisiae deletion strains, locus YNL071W, strain lat1, stronger effect = lower value 1.03 | S. cerevisiae deletion strains, locus YNL128W, strain TEP1, stronger effect = lower value 0.976 | S. cerevisiae deletion strains, locus YNL153C, strain GIM3, stronger effect = lower value 0.925 | S. cerevisiae deletion strains, locus YNL183C, strain NPR1, stronger effect = lower value 0.922 | S. cerevisiae deletion strains, locus YNL209W, strain ssb2, stronger effect = lower value 1.01 | S. cerevisiae deletion strains, locus YNL233W, strain BNI4, stronger effect = lower value 0.965 | S. cerevisiae deletion strains, locus YNL248C, strain rpa49, stronger effect = lower value 1.06 | S. cerevisiae deletion strains, locus YNL250W, strain rad50, stronger effect = lower value 0.987 | S. cerevisiae deletion strains, locus YNL271C, strain bni1, stronger effect = lower value 0.954 | S. cerevisiae deletion strains, locus YNL298W, strain CLA4, stronger effect = lower value 0.981 | S. cerevisiae deletion strains, locus YNL307C, strain MCK1, stronger effect = lower value 1 | S. cerevisiae deletion strains, locus YNL322C, strain KRE1 (second series), stronger effect = lower value 1.01 | S. cerevisiae deletion strains, locus YNL322C, strain KRE1, stronger effect = lower value 0.991 | S. cerevisiae deletion strains, locus YNR049C, strain mso1, stronger effect = lower value 1.04 | S. cerevisiae deletion strains, locus YNR052C, strain pop2, stronger effect = lower value 0.982 | S. cerevisiae deletion strains, locus YOL006C, strain TOP1, stronger effect = lower value 0.891 | S. cerevisiae deletion strains, locus YOL012C, strain htz1 0.75 | S. cerevisiae deletion strains, locus YOL147C, strain pex11, stronger effect = lower value 0.995 | S. cerevisiae deletion strains, locus YOR001W, strain rrp6, stronger effect = lower value 1.04 | S. cerevisiae deletion strains, locus YOR061W, strain CKA2, stronger effect = lower value 0.979 | S. cerevisiae deletion strains, locus YOR069W, strain VPS5, stronger effect = lower value 1 | S. cerevisiae deletion strains, locus YOR070C, strain gyp1, stronger effect = lower value 1 | S. cerevisiae deletion strains, locus YOR080W, strain dia2, stronger effect = lower value 1.02 | S. cerevisiae deletion strains, locus YOR083W, strain WHI5, stronger effect = lower value 1.01 | S. cerevisiae deletion strains, locus YOR106W, strain vam3, stronger effect = lower value 1.01 | S. cerevisiae deletion strains, locus YOR136W, strain idh2, stronger effect = lower value 1 | S. cerevisiae deletion strains, locus YOR144C, strain elg1, stronger effect = lower value 1 | S. cerevisiae deletion strains, locus YOR184W, strain ser1, stronger effect = lower value 0.98 | S. cerevisiae deletion strains, locus YOR231W, strain MKK1, stronger effect = lower value 0.964 | S. cerevisiae deletion strains, locus YOR265W, strain rbl2, stronger effect = lower value 1.01 | S. cerevisiae deletion strains, locus YOR270C, strain vph1, stronger effect = lower value 1 | S. cerevisiae deletion strains, locus YOR290C, strain snf2, stronger effect = lower value 0.998 | S. cerevisiae deletion strains, locus YOR316C, strain cot1, stronger effect = lower value 0.988 | S. cerevisiae deletion strains, locus YPL051W, strain arl3, stronger effect = lower value 1 | S. cerevisiae deletion strains, locus YPL055C, strain LGE1, stronger effect = lower value 0.951 | S. cerevisiae deletion strains, locus YPL078C, strain atp4, stronger effect = lower value 1.03 | S. cerevisiae deletion strains, locus YPL106C, strain sse1, stronger effect = lower value 0.995 | S. cerevisiae deletion strains, locus YPL240C, strain hsp82, stronger effect = lower value 1.01 | S. cerevisiae deletion strains, locus YPL241C, strain CIN2, stronger effect = lower value 0.998 | S. cerevisiae deletion strains, locus YPL256C, strain CLN2, stronger effect = lower value 0.964 | S. cerevisiae deletion strains, locus YPR119W, strain clb2, stronger effect = lower value 0.994 | S. cerevisiae deletion strains, locus YPR141C, strain kar3, stronger effect = lower value 0.981 | S. cerevisiae deletion strains, locus YPR163C, strain tif3, stronger effect = lower value 0.992 | S. cerevisiae deletion strains, locus YPR167C, strain met16, stronger effect = lower value 0.983 | S. cerevisiae deletion strains, strain wtn01, stronger effect = lower value 0.932 | S. cerevisiae strains, strain wild type, stronger effect = lower value 0.969
